Source: PubChem BioAssay (EPA / NIEHS)
Inconclusive results are not listed. Active and inactive are the calls of the source. The calls were made as follows, unless noted: active = hit-call score of the fitted dose curve at least 0.9, where 1 is the maximum; inactive = score below 0.9.

Tests used:
[1] = CCTE_Shafer_MEA_acute_spike_number: CCTE's Neural Acute Assay for Total Number of Spikes, Shafer Lab (AID 2284008);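 as to AC50: curve fitted for decrease in spike count so AC50 reflects inhibitors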
Outline: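 Rat primary cortical neurons on 48-well MEA plates, DIV 13 or 15, at 37 C. 40 min baseline then 40 min with compound (0.03-40 uM); spikes detected at 8x rms noise, expressed as percent change from baseline.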

[2] = CCTE_Shafer_MEA_acute_firing_rate_mean: CCTE's Neural Acute Assay for Mean Firing Rate, Shafer Lab (AID 2284009);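 also: analyzed for loss of signal so actives lower firing rate relative to DMSO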
Outline: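 Rat primary cortical neurons on 48-well MEA plates, dosed at 0.03-40 uM on DIV 13 or 15; 40 min spontaneous activity recorded at 37 C before and after compound. Spike rate per electrode averaged per well, expressed as percent change from baseline.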

[3] = CCTE_Harrill_HTTr_Viability_MCF7: CCTE's 6-hour Cell Viability Assessment for the High-Throughput Transcriptomics (HTTr) Platform, in MCF-7 cells cultured in DMEM + 10% fetal bovine serum, Harrill Lab (AID 2284010)
Outline: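 Viability measured through PI dye exclusion by high-content imaging at 6 h post-dosing.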

[4] = CCTE_Harrill_HTTr_Apoptosis_MCF7: CCTE's 6-hour Apoptosis Assessment for the High-Throughput Transcriptomics (HTTr) Platform, in MCF-7 cells cultured in DMEM + 10% fetal bovine serum, Harrill Lab (AID 2284011)
Outline: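 MCF-7 cells in DMEM + 10% FBS exposed 6 h to chemicals over an eight-point dilution series. Caspase-3/7 activation imaged by high-content CellEvent Green staining; fitted bidirectionally versus DMSO.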

[5] = CCTE_Harrill_HTTr_CellCount_MCF7: CCTE's Cell Proliferation Assessment for the High-Throughput Transcriptomics (HTTr) Platform, Harrill Lab (AID 2284012; active = hit-call score of the fitted dose curve at least 0.9, where 1 is the maximum;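 also: count of Hoechst-stained nuclei per well by high-content imaging in MCF-7 cells; cells exposed to compound for six hours; intended direction is loss of nuclei count meaning fewer cells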)
Outline: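 Nuclei counting (Hoechst, high content imaging) in MCF-7 after a 6 h treatment at eight concentrations. Activity fitted bidirectionally, DMSO as negative control.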

[6] = CCTE_Shafer_MEA_acute_burst_number: CCTE's Neural Acute Assay for Single-Electrode Bursts, Shafer Lab (AID 2284013)
Outline: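 Primary rat cortical neurons on 16-electrode MEA wells, treated on DIV 13 or 15 with compound at 0.03-40 uM. Single-electrode burst count from 40-min recordings at 37 C before and after exposure; percent change from baseline per well, DMSO negative control.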

[7] = CCTE_Shafer_MEA_acute_burst_duration_mean: CCTE's Neural Acute Assay for Mean Burst Duration, Shafer Lab (AID 2284014);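 also: hits are decreases in mean burst duration relative to DMSO controls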
Outline: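 Rat primary cortical neurons on 48-well MEA, treated at DIV 13 or 15 with 0.03-40 uM in at least 3 wells. Value is percent change in mean burst duration, comparing 40 min recordings at 37 C before and during exposure.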

[8] = CCTE_Shafer_MEA_acute_per_burst_spike_number_mean: CCTE's Neural Acute Assay for Average Number of Spikes Per Burst, Shafer Lab (AID 2284015);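 also: hits are decreases in mean spikes per burst versus baseline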
Outline: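 Percent change in mean spikes per single-electrode burst is compared between a 40 min baseline and a 40 min recording with compound (0.03-40 uM). Cultures were rat cortical neurons on MEA plates at DIV 13 or 15, recorded at 37 C, with DMSO as the negative control.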

[9] = CCTE_Shafer_MEA_acute_interburst_interval_mean: CCTE's Neural Acute Assay for Mean Interburst Interval, Shafer Lab (AID 2284016);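 also: percent change of mean interburst interval versus each well's own pre-dose baseline; curves fitted for decrease in interburst interval relative to DMSO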
Outline: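 Percent change in mean single-electrode interburst interval was calculated per well from 40 min recordings before and after compound (0.03-40 uM). Recordings were made at 37 C on rat cortical cultures at DIV 13 or 15, with spikes detected at 8x rms threshold.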

[10] = CCTE_Shafer_MEA_acute_burst_percentage_mean: CCTE's Neural Acute Assay for Percentage of Spikes in a Burst, Shafer Lab (AID 2284017);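 as to AC50: curve fitted for loss of signal so potency reflects decreased burst percentage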
Outline: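 Well-level mean burst percentage from a 40-min recording after compound (0.03-40 uM) expressed as percent change from a 40-min baseline at 37C. Cultures: primary rat cortical neurons on MEA, dosed on DIV 13 or 15; fitted downward relative to DMSO.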

[11] = CCTE_Simmons_MITO_basal_resp_rate: CCTE's HepG2 Seahorse XF Respirometric Screening Assay at Basal Respiratory State, Simmons Lab (AID 2284001); details: actives raise or lower the signal
Outline: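 HepG2 oxygen consumption on Seahorse XF96 after compound injection, 7 concentrations 125 nM–100 uM final, reads every 6 min over 72 min. Triplicate biological replicates; bidirectional fit vs DMSO; fenpyroximate and 2,4-dinitrophenol controls.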

[12] = CCTE_Simmons_MITO_inhib_resp_rate: CCTE's HepG2 Seahorse XF Respirometric Screening Assay at Inhibited Respiratory State [full ETC block], Simmons Lab (AID 2284006); details: actives raise or lower the signal
Outline: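 Inhibited respiration was taken as HepG2 oxygen consumption after rotenone/antimycin A, which followed test-compound and FCCP injections. Chemicals were tested at seven final concentrations from 125 nM to 100 uM. Activity was fitted bidirectionally relative to DMSO.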

[13] = CCTE_Simmons_MITO_viability: CellTiter-Glo Viability Assessment for CCTE's HepG2 Seahorse XF Respirometric Screening Assay [post-hoc], Simmons Lab (AID 2284007; active = hit-call score of the fitted dose curve at least 0.9, where 1 is the maximum;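 as to AC50: cells exposed to chemical for 90 min before the ATP read; actives lower ATP signal relative to DMSO baseline meaning reduced viability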)
Outline: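 HepG2 cells; test chemical 7 conc. (125 nM–100 uM final) × 90 min; then luminescent ATP detection. DMSO vehicle. Positive control dichlone, 8 conc. from 10 nM to 100 uM final. Loss-of-signal endpoint.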

[14] = target: Ratio of Nucleoli Translocation and Cytoplasm, AR (gene 367) (UniProt P10275); test: UPITT_HCI_U2OS_AR_TIF2_Nucleoli_Cytoplasm_Ratio_Agonist: University of Pittsburgh U2OS Androgen Receptor-Transcriptional Intermediary Factor 2 (AR-TIF2) Agonism High Content Imaging Assay for Ratio of Nucleoli Translocation and Cytoplasm (AID 2284000; active = hit-call score of the fitted dose curve at least 0.9, where 1 is the maximum;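 also: hits raise the red nucleolar to cytoplasm ratio above vehicle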)
Outline: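 U2OS cells expressing RFP-tagged human AR and GFP-tagged TIF2; high-content imaging ratio of nucleolar to cytoplasmic red fluorescence, fitted as gain of signal vs DMSO. Single point at 20 uM final (0.2% DMSO); concentration-response 0.195-50 uM final (0.5% DMSO).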

Measured: AC50

Sequence of Ratio of Nucleoli Translocation and Cytoplasm, AR (gene 367) (P10275 whole entry, looked up): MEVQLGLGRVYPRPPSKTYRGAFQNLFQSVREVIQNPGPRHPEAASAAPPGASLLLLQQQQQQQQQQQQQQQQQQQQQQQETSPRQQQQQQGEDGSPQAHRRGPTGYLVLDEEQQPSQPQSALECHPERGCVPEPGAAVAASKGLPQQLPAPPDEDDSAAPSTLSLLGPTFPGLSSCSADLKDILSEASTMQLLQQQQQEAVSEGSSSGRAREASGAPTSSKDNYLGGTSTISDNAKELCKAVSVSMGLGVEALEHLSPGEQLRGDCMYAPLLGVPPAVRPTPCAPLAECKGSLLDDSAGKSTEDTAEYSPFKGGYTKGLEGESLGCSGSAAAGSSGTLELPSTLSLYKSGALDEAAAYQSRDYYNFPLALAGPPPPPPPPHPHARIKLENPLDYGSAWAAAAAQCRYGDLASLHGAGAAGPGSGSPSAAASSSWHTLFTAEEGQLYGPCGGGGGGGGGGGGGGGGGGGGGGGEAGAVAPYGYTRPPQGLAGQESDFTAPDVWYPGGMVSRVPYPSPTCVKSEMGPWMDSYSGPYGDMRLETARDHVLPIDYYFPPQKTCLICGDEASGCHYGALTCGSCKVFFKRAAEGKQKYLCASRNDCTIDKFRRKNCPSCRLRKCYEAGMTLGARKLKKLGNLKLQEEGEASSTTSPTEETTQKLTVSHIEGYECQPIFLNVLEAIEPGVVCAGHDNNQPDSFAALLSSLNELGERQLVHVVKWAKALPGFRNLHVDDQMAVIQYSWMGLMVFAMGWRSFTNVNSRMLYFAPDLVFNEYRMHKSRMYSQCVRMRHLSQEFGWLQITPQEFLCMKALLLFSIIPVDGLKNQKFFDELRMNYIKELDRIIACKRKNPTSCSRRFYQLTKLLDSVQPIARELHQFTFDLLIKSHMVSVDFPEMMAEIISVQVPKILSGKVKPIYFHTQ

Nc1ccccc1N
not listed: [11] | [12] | [13] | [14]
inactive: all other assays above

Cc1c(C(=O)O)c(O)cc2c1C(=O)c1c(O)c([C@@H]3O[C@H](CO)[C@@H](O)[C@H](O)[C@H]3O)c(O)c(O)c1C2=O
active: [12] 3.25 µM | [13] 40.1 µM
inactive: [11] | [3] | [4] | [5]

CC(=O)C(C)=CC1C(C)=CCCC1(C)C (configuration not stated)
active: [10] 20 µM
not listed: [5] | [11] | [12] | [13] | [14]
inactive: all other assays above

Cc1ccc(C(C)C)c(O)c1
active: [10] 20 µM
not listed: [11] | [12] | [13] | [14]
inactive: all other assays above

NCC1(Cc2noc(=O)[nH]2)CCCCC1
not listed: [11] | [12] | [13] | [14]
inactive: all other assays above

FC(F)(F)C(F)(F)C(F)(F)C(F)(F)C(F)(F)C(F)(F)CCI
not listed: [5] | [11] | [12] | [13] | [14]
inactive: all other assays above

C1CCC(SSC2CCCCC2)CC1
inactive: [3] | [4]

C=CCc1ccc(O)c(OC)c1
not listed: [11] | [12] | [13] | [14]
inactive: all other assays above

CNCc1cc(F)ccc1Oc1ccc(Cl)c(Cl)c1
active: [1] 3.97 µM | [2] 2.55 µM | [6] 2.24 µM | [7] 33.5 µM | [8] 31.5 µM
inactive: [3] | [4] | [5] | [9] | [10]

O=C(O)CCCCC(=O)O
not listed: [11] | [12] | [13] | [14]
inactive: all other assays above

Cc1oc(-c2ccccc2)nc1CCOc1cccc2c1ccn2CCC(=O)O
active: [11] 3.11 µM
inactive: [12] | [13] | [3] | [4]

Nc1nc(N)c2nc(CNc3ccc(C(=O)N[C@@H](CCC(=O)O)C(=O)O)cc3)cnc2n1
inactive: [1] | [2] | [6] | [7] | [8] | [9] | [10]

C=CCOC(=O)c1ccccc1C(=O)OCC=C
active: [11] 36.2 µM | [10] 20 µM
not listed: [14]
inactive: all other assays above

Cc1ccc2ncccc2c1
not listed: [5] | [11] | [12] | [13] | [14]
inactive: all other assays above

C[Si]1(C)O[Si](C)(C)O[Si](C)(C)O[Si](C)(C)O1
not listed: [11] | [12] | [13] | [14]
inactive: all other assays above

Clc1cc(Cl)c(Cl)cc1Cl
not listed: [11] | [12] | [13] | [14]
inactive: all other assays above

CN1CCCC1=O
not listed: [11] | [12] | [13] | [14]
inactive: all other assays above

CCCCCCCCCCCCCCCCCC(=O)O
not listed: [5] | [11] | [12] | [13] | [14]
inactive: all other assays above

CCCCN(CCCC)CCCC
inactive: [3] | [4]

Cc1cccc(Nc2cc(Cl)nc(SCC(=O)O)n2)c1C
inactive: [14] | [11] | [12] | [13] | [3] | [4]

CC1(C)CC(N=C=O)CC(C)(CN=C=O)C1 (configuration not stated)
inactive: [3] | [4]

c1cc(-c2ccncc2)ccn1
not listed: [11] | [12] | [13] | [14]
inactive: all other assays above

CC(=O)OC/C=C(\C)CCC=C(C)C
inactive: [3] | [4]

COC(=O)c1ccc(O)cc1
inactive: [3] | [4] | [5]

NC(=O)Cn1c(=O)cc(CCN2CCN(c3nccc4sccc34)CC2)c2ccc(F)cc21
inactive: [3] | [4] | [5]

O=[N+]([O-])C(CO)(CO)CO
inactive: [3] | [4] | [5]

Oc1ccc2c(c1)OC[C@@H](N1CCC(O)(c3ccc(F)cc3)CC1)[C@H]2O
inactive: [3] | [4] | [5]

OC[C@@H](O)[C@@H](O)[C@H](O)[C@H](O)CO
inactive: [3] | [4] | [5]

CCCCc1ccc2c(n1)[C@@H](c1ccc(OC)cc1C[C@H](C)C(=O)O)[C@H](C(=O)O)[C@H]2c1ccc2c(c1)OCO2
inactive: [3] | [4] | [5]

CC(C)c1ccc(C(=O)N=C(N)N)cc1S(C)(=O)=O
inactive: [3] | [4] | [5]

CCCCCCCCCCCCCCCC
inactive: [3] | [4]

CCCCCCCCCCCCCO
inactive: [3] | [4] | [5]

Cc1nc(C)nc(N2C[C@@H](C)N(c3ccnc([C@@H](C)O)n3)[C@@H](C)C2)n1
inactive: [3] | [4] | [5]

CCCCCCCCCCCC(=O)OC
inactive: [3] | [4] | [5]

NCCO
inactive: [3] | [4] | [5]

O=C(N[C@@H](Cc1ccccc1)[C@@H](O)C(=O)N1C[C@@H](O)[C@@H](O)C1)c1cc2cc(Cl)ccc2[nH]1
inactive: [3] | [4] | [5]

CCCCOC(=O)CCCCCCCCC(=O)OCCCC
inactive: [3] | [4]

CCCCCCOCCO
inactive: [3] | [4]

O=c1[nH]cc(F)c(=O)[nH]1
inactive: [3] | [4] | [5]

CCOC(=O)CCC(=O)OCC
inactive: [3] | [4] | [5]

CC1(C)NC(=O)NC1=O
inactive: [3] | [4] | [5]

CC(=O)OCCOCCOCCOC(C)=O
inactive: [3] | [4]

O=C(OCCCCCOC(=O)c1ccccc1)c1ccccc1
inactive: [3] | [4] | [5]

CCc1c(C(=O)NN2CCCCC2)nn(-c2ccc(Cl)cc2Cl)c1-c1ccc(Br)cc1
inactive: [3] | [4] | [5]

CC1=C(/C=C/C(C)=C/C=C/C(C)=C/CO)C(C)(C)CCC1
inactive: [3] | [4] | [5]

COc1cccc2c1C(=O)c1c(O)c3c(c(O)c1C2=O)C[C@@](O)(C(=O)CO)C[C@@H]3O[C@H]1C[C@H](N)[C@H](O)[C@H](C)O1
active: [3] 37.5 µM | [4] 90.8 µM

Nc1ccc(S(=O)(=O)c2ccc(N)cc2)cc1
inactive: [3] | [4] | [5]

C[C@]12C=CC(=O)C=C1CC[C@@H]1[C@@H]2C(=O)C[C@@]2(C)[C@H]1CC[C@]2(O)C(=O)CO
inactive: [3] | [4] | [5]

CCNc1cccc(C)c1
inactive: [3] | [4] | [5]

Oc1ccc2ccccc2c1N=Nc1ccccc1
inactive: [3] | [4] | [5]
